Pf growth 48h: Primary qHTS for delayed death inhibitors of the malarial parasite plastid, 48 hour incubation. P. falciparum luciferase growth in erythrocytes, 48 h. Potency, µM (top dose mostly 28.7 µM), inactives show at the top dose activity change, negative = inhibition, actives largely listed as inhibitors. 5.9% of 310,000 active; also: potency is read from the fitted curve at half-maximal effect; % is scaled to controls: 0 for no effect and ±100 for the full control effect
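Compounds are pin-transferred into medium, infected erythrocytes (2% hematocrit, 0.1% parasitemia final) are added, and plates sit one parasite generation at 37 C in 5% CO2. Detection reagent is then added and luminescence measured.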
Cycloheximide cs: Cycloheximide Counterscreen for Small Molecule Inhibitors of Shiga Toxin. 12% of 300,000 active. cell reporter, cycloheximide protein synthesis inhibition counterscreen. max response, %. AID 2314, 2010; in the data active = max response mostly above about 13%, no sharp cut-off; inactive = mostly below about 14%; also: read at 38.3 µM for the half of the compounds with a filed dose; 0% is about no effect
Pf growth 96h: Primary qHTS for delayed death inhibitors of the malarial parasite plastid, 96 hour incubation. Potency, µM (highest dose often 28.7 µM), without a hit: at the highest dose activity change, negative = inhibition, hits mostly inhibitors. P. falciparum luciferase reporter growth, 96 h. 6.9% of 320,000 active; also: potency is read from the fitted curve at half-maximal effect; % is scaled to controls: 0 for no effect and ±100 for the full control effect
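P. falciparum expressing integrated firefly luciferase grown in erythrocytes (2% hematocrit, 0.05% parasitemia final) with compounds for 96 hours at 37 C, 5% CO2. Growth inhibition read as loss of luminescence after adding luciferase detection reagent.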
Shiga inhibitor: A qHTS for Small Molecule Inhibitors of Shiga Toxin. inhibition, % at 38.7 µM. Vero cells, Shiga toxin protein synthesis inhibition reporter. 9.2% of 290,000 active; in the data active = inhibition mostly above about 28%, no sharp cut-off; inactive = mostly below about 43%; also: 0% is about no effect
SARS PLpro yeast: qHTS of Yeast-based Assay for SARS-CoV PLP | S. cerevisiae expressing SARS-CoV PLpro, growth rescue | Potency, µM (titrated, usually from 32.9 µM), for inactives: at the highest dose activity, positive = growth rescue, most hits filed as activators | 0.19% of 330,000 active; calls by dose curve; also: potency is read from the fitted curve at half-maximal effect; 0% is about no effect; nearly all actives have a fitted effect of over 55% in size
NS1 inh: qHTS Assay for Inhibitors of Influenza NS1 Protein Function; 0.4% of 270,000 active; Potency, µM (top dose mostly 46.1 µM), inactives show top-dose activity, positive = more growth; calls by dose curve; also: potency is read from the fitted curve at half-maximal effect; actives are rising curves; nearly all actives have a fitted effect of over 50% in size
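Compounds were scored for reversing the slow growth caused by influenza A NS1 in S. cerevisiae, measured by optical density at 600 nm. Assay medium contained 2% galactose at pH 6.0; NS1-free yeast of the same strain were the positive control.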
Active calls of the source: *; u = inconclusive; x = not tested or not shown; [ ] = remark or other dose. Compounds with a hit are over-represented: about 21% of the library has one in this group of screens. Unless noted, calls follow the shape of the dose curve; as a rule, active = well fitted inhibition curve with a large enough effect; inconclusive = small, poorly fitted or top-dose-only effect, or another doubt; inactive = no such curve, though single readings can be large or run the other way.

SMILES | Pf growth 48h | Cycloheximide cs | Pf growth 96h | Shiga inhibitor | SARS PLpro yeast | NS1 inh
Cc1ccccc1N(C(=O)c1snc(C(N)=O)c1N)C(C(=O)NCc1ccccc1)c1ccc(O)cc1 (stereo not drawn) | u | -3 | 35% | -7 | -2% | 2%
CC(C)(C)OC(=O)C[C@@H]1C/C=C\C[C@H](CC(=O)N(CCO)Cc2ccccc2)C(=O)N[C@@H](Cc2c[nH]c3ccccc23)COC1=O | x | x | x | x | 2% | x
Cc1ccc(S(=O)(=O)NCC(=O)OCC(=O)NC2CCCCC2)cc1 | x | x | x | x | 7% | x
Nc1nsnc1C(=O)NCCO | 17% | -1 | 2.3µM* | 2 | 3% | 6%
C[C@H](NC(=O)c1nc[nH]c1C(=O)NCCCCCNC(=O)OC(C)(C)C)C(=O)OC(C)(C)C | u | 31* | u | 57* | -1% | 1%
c1cncc(-c2nc(NCc3ccc4c(c3)OCO4)c3ccccc3n2)c1 | 13µM* | -1 | 10µM* | -6 | -3% | -6%
CCNC(=S)N/N=C/c1cn(Cc2ccc(F)cc2)c2ccccc12 | u | 0 | u | -13 | u | 27%
O=C1c2ccccc2NC(c2cccnc2)N1c1ccccc1F (stereo not drawn) | 0% | 0 | 0% | -2 | 3% | 20%
CCn1c2ccccc2c2nc3ccccc3nc21 | x | 9 | u | 0 | -15% | -61%
CCOC(=O)/C(C#N)=C/Nc1cc(C(C)(C)C)sc1C(C)=O | u | -1 | -14% | 1 | 0% | 7%
CCN(CC)c1cc(C)c2cc(NC(=O)c3cccs3)ccc2n1 | u | 23* | u | 40 | 7% | x
CCOC(=O)C1=C(C)NC(C)=C(C(=O)OCC)C1c1ccccc1C=CC(=O)OC(C)(C)C | 13µM* | x | 8.5µM* | x | x | x
CN1CCN(C(=O)c2ccc(-c3cccs3)s2)CC1 | 107% | 42* | 255% | 55* | 0% | -2%
COc1cc(OC)c(/C=N/NC(=O)c2ccncc2)c(OC)c1 | -7% | -1 | -28% | -3 | 2% | -3%
O=C(NCCc1ccccn1)C(F)(F)C(F)(F)C(F)(F)C(F)(F)C(F)(F)C(F)F | -6% | 14* | u | -5 | 5% | 6%
COC(=O)C1=C(c2ccc(F)cc2OCc2ccccc2)C[C@@H]2CC[C@H]1N2C(=O)NCc1ccc2c(c1)OCO2 | 2.9µM* | x | u | x | -14% | x
CCC(C)NC(=O)C1CCN(S(=O)(=O)c2ccc(OC)cc2)CC1 (stereo not drawn) | 2% | -1 | x | -9 | -2% | -23%
O=C(/C=C/c1ccco1)NC(=S)Nc1ccccc1O | 91% | 19* | 23% | 92* | 9% | 0%
CC(=O)N1CCCc2cc(S(=O)(=O)NCCC3=CCCCC3)ccc21 | -5% | 1 | 6% | -6 | 4% | -4%
CCOC(=O)c1[nH]c(Cc2[nH]c(C(=O)OCC)c(C)c2CCC(=O)OC)c(CCC(=O)OC)c1C | 1.7µM* | -1 | 89% | -9 | 3% | 2%
Clc1ccc(OCc2nnc(-c3ccccc3Br)o2)cc1 | 6% | 12* | 8% | 49 | u | -25%
COc1ccccc1C(=O)Nc1cccc(NC(=O)c2ccccc2C)c1 | -31% | 3 | -24% | 6 | -12% | -38%
O=C(NCCCSc1ccccc1)c1cnc(Cl)c(Cl)c1 | 13% | -8 | 20% | 22 | -2% | -6%
Cc1cc(NC(=O)c2ccccc2)sc1C | 35% | 33* | -19% | 56* | x | -117%
Cc1nnc(SCC(=O)c2cc(C)n(-c3ccc4c(c3)OCO4)c2C)s1 | u | 18* | -13%[5.75 µM] | 36* | -5% | -35%
SMILES | Pf growth 48h | Cycloheximide cs | Pf growth 96h | Shiga inhibitor | SARS PLpro yeast | NS1 inh
Cc1ccccc1CN1CCN(CC2CC2)CC1CCO (stereo not drawn) | -3% | 2 | -15% | -5 | 0% | 0%
N#Cc1c(N)nc(SC2CCCCC2=O)c(C#N)c1-c1ccco1 (stereo not drawn) | x | x | x | x | x | -3%
CC(C)(C)[C@H]1COC(=O)CCC/C=C/C[C@H](CC(=O)NCCO)C(=O)N1 | x | x | x | x | 0% | x
Cc1cccc(C)c1NC(=O)CSc1nc2ccccc2c(=O)[nH]1 | 0% | -1 | 0.41µM* | -3 | 1% | -2%
Cc1cc(C)n(-c2nc(Nc3ccccc3C(F)(F)F)nc(-n3nc(C)cc3C)n2)n1 | 4.1µM* | -4 | -108% | -6 | -7% | 17%
CC(=O)Nc1nc(-c2ccc3c(c2)CCO3)cs1 | 82% | 29* | 109% | 74* | 0% | -4%
CCC(C)C(NC(=O)OC(C)(C)C)C(=O)NC1COC2CC(n3ccc(=O)[nH]c3=O)OC12 (stereo not drawn) | x | -6 | x | 8 | x | x
CC1CN(C(C)C)C(C)CC1OC(=O)c1ccccc1 (stereo not drawn) | -9% | -4 | -3% | -15 | 9% | 10%
O=C(Nc1ccc(F)cc1)c1ccc(Cn2cnnn2)cc1 | 9% | 16* | 34% | 32 | 3% | x
O=[N+]([O-])c1ccccc1CNCCc1ccc(F)cc1 | x | 40* | 61% | 68* | -1% | 1%
COc1ccc(CCNC(=O)c2[nH]c(C)c(C(C)=O)c2C)cc1 | -17% | -4 | x | -19 | 0% | -3%
Cc1ccc(CSc2nc3ccccc3c(=O)[nH]2)cc1 | 19% | 38* | u | 35 | -5% | x
CCn1c(SCC(=O)c2ccc3c(c2)OCCO3)nnc1C(C)C | -19% | 19* | u | 35 | 2% | -7%
COc1ccc(O)c(C(=O)c2cnn(-c3ccccn3)c2)c1 | 21% | 33* | 37% | 63* | -10% | 1%
O=c1[nH]c(SCc2ccc(Cl)cc2)nc2ccsc12 | 490% | 44* | 227% | 62* | 0% | x
COc1ccccc1C(=O)NNC(=O)c1ccccc1 | 102% | 34* | -6% | x | -6% | -11%
CCOc1cccc(/C(O)=C2/C(=O)C(=O)N(Cc3cccnc3)C2c2ccco2)c1 (stereo not drawn) | -2% | 22* | u | 50 | -26% | -2%
COc1ccc(N2CCN(C(C)C(=O)N(C)Cc3ccccc3)CC2)cc1 (stereo not drawn) | 0% | 6 | 26% | -7 | 0% | -23%
CCN1CCN(c2ncnc3c2sc(=S)n3-c2ccccc2)CC1 | 8% | -2 | u | -10 | 6% | u
C#CCOCCOCCOCCNc1nc(N2CCN(C(=O)CCCCCCCCCCNC(=O)Cn3cc(CCCCCN)nn3)CC2)nc(N2CCN(C(=O)CCCCCCCCCCNC(=O)[C@@H](CCSC)n3cc(CCO)nn3)CC2)n1 | 1.2µM* | x | 1µM* | x | 0% | x
